The whole screen tested about 320,000 compounds, of which about 7,600 (2.4%) were called active. Roughly 3% stayed inconclusive and do not appear here. What follows is part of a selection rich in actives, with near analogues and random picks from the rest. A number with no mark means an inactive call. The call rests on the fitted dose curve; in most records, active means well fitted activation curve with a large enough effect; inconclusive means small, poorly fitted or top-dose-only effect; inactive means no such curve, though single readings can be large or run the other way.
Assay: qHTS Assay for NPC1 Promoter Activators; further: nearly all actives have a fitted effect of over 60% in size;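 on activation: reporter is driven by a mutant NPC1 promoter; % of control where 0% means no effect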
Conditions: Huh7 NPC1 promoter luciferase reporter, 24 h; series mostly up to 9.22 µM; activation: at the top concentration
Method in brief: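 Stably transfected Huh7 (NPC1 promoter→luciferase), 1500 cells/well in Opti-MEM + 10% FBS, 2 h settle, then compound 24 h at 37 °C. Luminescence after 10 min with Amplite reagent.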
Potency means the concentration at half of the fitted maximal effect.

In the case of `Cc1ccc(-c2csc(-c3c[nH]c4ccccc34)n2)cc1`, the Potency is reported as 1000 nM (active).
With `Cc1ccc(-n2ncc3c(Nc4cccc(C(=O)O)c4)ncnc32)cc1` the Potency was 794 nM (active).
With `Cc1ccc2nc(-c3ccc(Br)cc3)cn2c1` the Potency was 398 nM (active).
For `Cc1ccc(-c2cn3cc([N+](=O)[O-])ccc3n2)cc1`, the Potency was 501 nM (active).
With `O=C(Nc1ccn(Cc2ccccc2)n1)c1cccc(F)c1` the Potency was 3980 nM (active).
With `CC(C)Nc1ccc(-n2nc3ccccc3[n+]2[O-])cc1` the Potency was 355 nM (active).
For `Cc1cc(Cl)ccc1OCc1nc(-c2ccncc2)no1`, the Potency was 2820 nM (active).
With `Cn1c(=NC(=O)c2ccco2)sc2cccc(F)c21` the Potency was 2510 nM (active).
In the case of `Cc1cccc(-c2noc(-c3ccc(F)cc3)n2)c1`, the Potency is reported as 100 nM (active).
In the case of `Cc1ccc(Cc2nc(-c3cccc(C)c3)no2)cc1`, the Potency is reported as 2820 nM (active).
With `COc1cc2ccccc2cc1C(=O)Nc1nc(C)c(C(C)=O)s1` the Potency was 3980 nM (active).
In the case of `CC(=O)c1sc(N/N=C/c2ccc(C(C)C)cc2)nc1C`, the Potency is reported as 1000 nM (active).
With `CC(=O)c1sc(N/N=C\c2ccc(C)cc2)nc1C` the Potency was 3550 nM (active).
In the case of `CC(=O)c1sc(NC(=O)c2ccc(C)cc2)nc1C`, the Potency is reported as 1580 nM (active).

Going from `Cc1ccc(-c2csc(-c3cc(C)on3)n2)cc1` to `CCCc1cc(-c2nc(-c3ccc(C)cc3)cs2)ccn1`, the “activation” value falls from 24% to 1.46%.

Going from `Cc1ccc(NC(=O)COC(=O)CN2CCCCCC2=O)c(C)c1` to `Cc1cccc(-c2noc(CCC(=O)NC3CCCC3)n2)c1`, the “activation” value rises from -4.74% to 12.3%.

Compared with `CC(=O)Nc1ccc(NC(=O)COC(=O)c2ccccc2C(=O)c2ccccc2)cc1`, `O=C(Nc1cccc(NC(=O)c2cccc(F)c2)c1)c1ccccc1` is lower in “activation” value: 1.63% for the first, -0.197% for the second.

Compared with `COc1ccc(C)cc1NC(=O)c1cc(-c2ccccc2)nc2c1cnn2C(C)C`, `COc1cc2ccccc2cc1C(=O)Nc1ccccc1C` is higher in “activation” value: -0.793% for the first, 27% for the second.

First: COc1ccc2nc(C)cc(Nc3cccc(C(=O)O)c3)c2c1
Second: COc1cc2ccccc2cc1C(=O)Nc1ccncc1
The “activation” value of the first is lower: -5.14% for the first, 16.7% for the second.

First: Cc1ccc(Nc2ncnc3c2cnn3C)c(C)c1
Second: CSc1nnc2ccc(-c3ccc(C)cc3)nn12
The “activation” value of the first is higher: -1.96% for the first, -3.85% for the second.

Going from `CCN(CC(=O)NCc1ccc(Cl)cc1)C(=O)c1c(C)noc1C` to `O=C(COC(=O)c1ncc(Cl)c(Cl)c1Cl)NCc1ccccc1`, the “activation” value rises from -2.27% to 0.917%.

Compared with `Cc1ccc(S(=O)(=O)N2CCN(c3ncnc4ccccc34)CC2)cc1`, `Cc1ccc(-c2noc(CN3CCN(Cc4ccccc4)CC3)n2)cc1` is higher in “activation” value: -25.2% for the first, -2.06% for the second.

First: Cc1ccc(C(=O)Cn2cc([N+](=O)[O-])nc2C)cc1
Second: CCOc1ccc(C(=O)Nc2nccs2)cc1[N+](=O)[O-]
The “activation” value of the first is lower: 0.0934% for the first, 28.4% for the second.

First: Cc1cc(N2CCOCC2)nc(-c2ccc(Br)cc2)n1
Second: COc1ccc(-c2noc(COc3ccc(Cl)c(C)c3)n2)cc1
The “activation” value of the first is higher: 1.79% for the first, -0.141% for the second.

Going from `Cc1nc(-c2ccc([N+](=O)[O-])cc2)c(-c2ccccc2)o1` to `Cc1ccc(-c2noc(CC(c3ccccc3)c3ccccc3)n2)cc1`, the “activation” value rises from -1.23% to -0.556%.

Going from `CC1CCCC(NC(=O)c2cc(-c3ccncc3)nc3ccccc23)C1C` (configuration not stated) to `Cc1cccc(-c2nc(Nc3ccc(O)cc3)c3ccccc3n2)c1`, the “activation” value falls from 4.76% to -1.56%.

First: CCOc1ncccc1C(=O)OCC(=O)c1c[nH]c2ccccc12
Second: CC(=O)c1sc(NC(=O)CCCOc2ccccc2C)nc1C
The “activation” value of the first is higher: 11.7% for the first, 0.721% for the second.

Going from `Brc1ccc(CN2CC[C@H]3C=CCc4cccc(c43)C2)cc1` to `O=C(Nc1ccccc1N1CCN(c2ccccc2)CC1)c1cccc(F)c1`, the “activation” value rises from -2.1% to -1.86%.

First: O=C(OCc1cc(=O)n2ccsc2n1)C1(c2ccc(Cl)cc2)CC1
Second: CN(Cc1ccccn1)Cc1nc(-c2ccc(Cl)cc2)no1
The “activation” value of the first is lower: 1.14% for the first, 11.1% for the second.

Compared with `Cc1ccc(S(=O)(=O)N(C)CC(=O)NCC(c2ccc(F)cc2)N2CCOCC2)cc1` (configuration not stated), `O=C(CSc1ccccc1)Nc1cccc(S(=O)(=O)N2CCOCC2)c1` is higher in “activation” value: -9.26% for the first, -2.07% for the second.

Going from `Cc1cc(NC(=O)CSc2nnnn2-c2ccc(F)cc2)no1` to `Cc1ccc(S(=O)(=O)Nc2nc(C)cc(N/N=C/c3ccc(O)cc3)n2)cc1`, the “activation” value rises from -7.22% to -0.0493%.

Compared with `N#Cc1ccc(OCC(=O)NC(=O)NC2CCS(=O)(=O)C2)cc1` (configuration not stated), `CN(C)S(=O)(=O)c1cccc(NC(=O)COc2ccc3ccccc3c2)c1` is higher in “activation” value: -3.15% for the first, -1.39% for the second.

First: Cn1c(=NC(=O)C2CC2)sc2cc(F)cc(F)c21
Second: CCCC(=O)N=c1sc2cccc(F)c2n1C
The “activation” value of the first is higher: 10.7% for the first, 3.63% for the second.

Compared with `CC(=O)c1sc(N)nc1C`, `CC(=O)c1sc(NC(=O)C2=NN(c3ccccc3)C(=O)CC2)nc1C` is higher in “activation” value: -6.08% for the first, -2.55% for the second.

First: Cc1nnc(C)n1/N=C/c1ccc(C(C)C)cc1
Second: CCOC(=O)c1sc(NC(=O)c2sc(C)nc2C)nc1C
The “activation” value of the first is higher: 0.602% for the first, -37.1% for the second.

In the case of `CC1CC2C3CCC4=CC(=O)C=C[C@]4(C)[C@@]3(F)[C@@H](O)C[C@]2(C)[C@@]1(O)C(=O)CO` (some centres not stated), the “activation” value is reported as 4.26% [at 46.1 µM].
